In the library only some 5.7% were active in any assay of this set; here they are far more common.
hgDAF12 agonist = H. glycines DAF-12 receptor agonists, primary screen, cell-based, luminescence, HEK293, GAL4 fusion, UAS-luciferase | Nuclear hormone receptor DAF-12 (Heterodera glycines), GAL4 fusion | HEK293 GAL4-hgDAF12 UAS-luciferase reporter, agonist luminescence; normalized to butyrate control | activation, % at 6.8 µM | 370,000 compounds, 1.8% hits | AID 687014, 2013;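 active = activation above a cutoff set at the mean of all screened compounds plus 3 SD, cut at about 10% in these data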;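 also: 0% = DMSO wells and 100% = sodium butyrate wells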
hcDAF12 agonist = H. contortus DAF-12 nuclear receptor activators, primary screen, cell-based, luminescence, HEK293, lit1-tk-luc reporter; HEK293 hcDAF-12 lit1-tk-luc reporter; 0% DMSO, 100% Δ7-dafachronic acid; activation, % at 6.8 µM; 370,000 compounds, 1.4% hits; AID 652067, 2013;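 active = activation above the mean of all tested compounds plus 3 SD, cut at about 5.5% in these data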;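 also: 100% = response to 3 µM Δ7-dafachronic acid high control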
ssDAF-12 act = S. stercoralis DAF-12 nuclear receptor activators, primary screen, cell-based, luminescence, HEK293, GRIP1 co-expression, lit1-tk-luc. Nuclear hormone receptor DAF-12 (Strongyloides stercoralis). HEK293 ssDAF-12/GRIP1 lit1-tk-luc reporter; % of 3 µM dafachronic acid response. activation, % at 6.8 µM. 370,000 compounds, 1% hits. AID 652126, 2013;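 active = activation above the mean over all tested compounds plus 3 SD, cut at about 0.9% in these data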;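 also: 0% = DMSO-only wells and 100% = 3 µM delta7-dafachronic acid wells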
DAX1 inh-1 = DAX1 (NR0B1) inhibitors, primary screen, cell-based, HEK293, Gal4-DAX1, luciferase luminescence | HEK293 Gal4-DAX1 luciferase reporter | inhibition, % at 6.75 µM | 340,000 compounds, 0.99% hits | AID 504766, 2011;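 active = inhibition above the mean over all tested compounds plus 3 SD, cut at about 4.2% in these data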;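 also: 0% = DAX1-transfected cells with DMSO and 100% = empty-vector control cells with DMSO; inhibition shows as a rise in luminescence from relieved DAX1 repression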
DAX1 inh-2 = DAX1 (NR0B1) inhibitors on StAR promoter, primary screen, cell-based, luminescence, SF-1 (NR5A1), full-length DAX-1 | AID 652010, 2013 | 370,000 compounds, 1.1% hits | HEK293T StAR-luciferase reporter, SF-1/DAX-1 repression relief | inhibition, % at 6.8 µM;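 active = inhibition above the mean over all tested compounds plus 3 SD, cut at about 3.6% in these data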;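 also: 0% = DAX-1 cells with DMSO and 100% = cells lacking DAX-1 with DMSO; higher inhibition means more luminescence from relief of DAX-1 repression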
AHR act = AHR activators, primary screen, cell-based, luminescence, luciferase reporter, human. AHR-responsive luciferase reporter cells. activation, % at 5 µM. Aryl hydrocarbon receptor (Homo sapiens), P35869. 320,000 compounds, 2.5% hits; in the data active = activation above about 47%;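 also: 0% = vehicle wells and 100% = reference agonist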
Target sequence (P35869 whole entry, looked up): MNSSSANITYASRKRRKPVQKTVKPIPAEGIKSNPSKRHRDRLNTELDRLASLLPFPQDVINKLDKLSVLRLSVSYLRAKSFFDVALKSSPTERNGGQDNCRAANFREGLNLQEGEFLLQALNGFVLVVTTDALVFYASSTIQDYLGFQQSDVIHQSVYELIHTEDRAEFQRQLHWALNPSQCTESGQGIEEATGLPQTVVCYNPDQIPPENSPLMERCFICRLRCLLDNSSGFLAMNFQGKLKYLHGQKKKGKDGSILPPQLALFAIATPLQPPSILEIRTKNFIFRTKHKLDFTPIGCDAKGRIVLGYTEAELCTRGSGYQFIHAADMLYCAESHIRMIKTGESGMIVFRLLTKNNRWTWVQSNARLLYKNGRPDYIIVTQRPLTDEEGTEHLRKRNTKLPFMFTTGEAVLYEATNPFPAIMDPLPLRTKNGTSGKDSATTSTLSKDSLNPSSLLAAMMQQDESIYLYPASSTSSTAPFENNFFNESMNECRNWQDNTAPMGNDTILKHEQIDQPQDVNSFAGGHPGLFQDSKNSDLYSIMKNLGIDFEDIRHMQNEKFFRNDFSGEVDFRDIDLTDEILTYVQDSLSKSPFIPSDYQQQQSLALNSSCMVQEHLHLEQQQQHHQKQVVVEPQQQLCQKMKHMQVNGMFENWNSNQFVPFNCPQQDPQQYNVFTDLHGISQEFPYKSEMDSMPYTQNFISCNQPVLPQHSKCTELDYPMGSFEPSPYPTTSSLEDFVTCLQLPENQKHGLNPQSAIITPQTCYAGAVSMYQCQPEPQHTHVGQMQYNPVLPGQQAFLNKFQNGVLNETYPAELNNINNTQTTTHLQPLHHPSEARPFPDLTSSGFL
DAX1 conf = DAX1 (NR0B1) inhibitors relieving SF-1 repression, confirmation, cell-based, luminescence, HEK293T, full-length DAX-1, SF-1 activated StAR promoter | shares compounds with DAX1 inh-2 | HEK293T StAR-promoter luciferase reporter, SF-1/DAX-1 repression | inhibition, % at 6.8 µM | 2,400 compounds, 87% hits | AID 652134, 2013;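 active = inhibition above the average of every tested compound plus 3 SD, cut at about 3.8% in these data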;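 also: 0% = DAX-1 cells with DMSO and 100% = no DAX-1 control cells with DMSO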
SF1 AF2mut Luc = StAR reporter signal changes without DAX1, counter-screen for DAX1 inhibitor project, cell-based, luminescence, AF-2 mutant SF-1, transactivation | inhibition, % at 6.8 µM | HEK293 StAR-luciferase, SF-1 AF2 mutant | shares compounds with DAX1 inh-2 | AID 652136, 2013 | 2,400 compounds, 78% hits;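 active = inhibition above the mean of all tested compounds plus 3 SD, cut at about 3% in these data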;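 also: 0% = DAX-1 transfected cells with DMSO and 100% = cells without DAX-1 with DMSO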
* = called active by the depositor; · = no result given.

SMILES	hgDAF12 agonist	hcDAF12 agonist	ssDAF-12 act	DAX1 inh-1	DAX1 inh-2	AHR act	DAX1 conf	SF1 AF2mut Luc
CC(=Nc1ccccc1)C1=C(O)C(Cc2ccccc2)NC1=O (centres undefined)	4.5	4.4	0.6	2.3	8.2*	·	30.8*	-4.8
O=C1c2ccccc2C(=O)N1CCOc1ccccc1Cl	9.9	2.4	-0.2	0.5	8.0*	40.3	3.8*	4.3*
COc1ccc(-c2cc3ccc(OCC(C)=O)cc3oc2=O)cc1	10.5*	5.8*	-0.1	2.9	9.8*	2.2	6.5*	4.5*
CC(=O)OC(C(=O)Nc1nncs1)c1ccccc1 (centres undefined)	-1.2	1.1	-1.3	·	0.4	·	·	·
Cc1ccc(NC(=O)COc2ccc3c(c2)CCC3)nc1	10.6*	0.2	-0.2	3.5	5.1*	12.6	8.4*	3.5*
O=C(Nc1ccc(N2CCCC2)cc1)c1cccc(Cl)c1Cl	7.2	0.0	-0.7	0.5	0.0	30.3	·	·
CCc1nnc(NC(=O)CSc2nc3[nH]ncc3c(=O)[nH]2)s1	-0.1	1.0	-1.4	-0.5	-0.2	1.8	·	·
Cc1ccc(C)c(OCC(=O)O/N=C(\N)c2cccnc2)c1	1.3	1.6	-1.4	0.4	0.1	4.6	·	·
Cc1ccc(C(=O)Nc2ccc3c(c2)CCC3)cc1	6.5	5.0	-0.4	-4.2	4.6*	-3.7	6.0*	4.2*
CCN(CC)CCn1c2c(c(SCC(=O)Nc3nc4ccc(C)cc4s3)nc1=O)CCC2	2.8	-1.9	-0.9	-0.4	0.9	1.2	·	·
COc1ccc(-c2cnc3c(NC=O)cc(-c4ccccc4OC)cn23)cc1OC	-0.2	-2.5	-2.3	·	10.9*	·	29.8*	-8.3
Cc1cc(C(=O)COC(=O)c2ccc(O)cc2O)c(C)n1C(C)C	12.3*	3.9	-0.1	1.5	7.3*	-0.9	9.8*	5.0*
C/C(Cn1cnc([N+](=O)[O-])n1)=N\NC(=O)c1ccc(F)cc1	4.5	-1.5	-0.7	-1.6	0.8	28.0	·	·
COc1ccccc1Nc1nnc(SCC2CCCCO2)s1 (centres undefined)	11.2*	6.0*	0.3	-1.3	5.7*	-6.3	4.5*	1.1
Cc1ccc(C(=O)N/N=C/C2=Cc3ccccc3OC2C)cc1 (centres undefined)	5.5	-1.5	-1.8	-1.0	-0.2	7.6	·	·
CN(Cc1cccc([N+](=O)[O-])c1)Cc1cccc2ccccc12	-0.4	0.7	-1.4	-0.2	-0.2	·	·	·
Cc1cccc(OCC(=O)NCC(c2ccco2)N2CCCC2)c1 (centres undefined)	0.4	0.1	-0.9	-0.1	0.4	·	·	·
O=C(O)CCCCCn1c(SCC(=O)c2ccc(O)c(O)c2)nc2ccsc2c1=O	-4.5	-0.5	-0.7	0.2	-0.6	4.0	·	·
COc1ccc(NC(=O)c2ccc(C(=O)Nc3ccc(OC)cc3OC)cc2)c(OC)c1	0.2	0.5	-1.5	0.1	0.5	-0.3	·	·
Cn1c(NCc2ccccc2Cl)nc2ccccc21	8.8	2.3	-0.7	8.2*	6.5*	76.8*	9.7*	5.9*
NC1=NC(=Nc2cccc(S(N)(=O)=O)c2)c2ccccc21	2.4	-0.6	-1.5	0.1	0.1	1.9	·	·
O=C(CN1C(=O)COc2ccc(S(=O)(=O)N3CCCC3)cc21)NC1CC1	1.4	-1.5	-1.2	1.1	0.1	-0.8	·	·
CCOC1(OCC)OC(c2ccccc2)=C(C#N)C(C=Cc2ccccc2)C1(OCC)OCC (centres undefined)	0.8	-1.8	-1.2	2.5	-1.5	·	·	·
COc1cc(OC)cc(C(=O)Nc2c(C)nn(-c3ccccc3)c2C)c1	-3.4	-0.3	-1.9	0.8	0.0	3.2	·	·
Cc1ccsc1C(=O)NNC(=O)C1CCCCC1C(=O)O (centres undefined)	15.6*	4.7	0.8	1.5	6.2*	4.3	4.0*	1.5
SMILES	hgDAF12 agonist	hcDAF12 agonist	ssDAF-12 act	DAX1 inh-1	DAX1 inh-2	AHR act	DAX1 conf	SF1 AF2mut Luc
Cc1ccnc(NC(=O)CCNC(=O)c2ccc(Cl)cc2)c1	11.3*	3.1	-0.5	0.6	5.1*	·	14.0*	7.0*
COc1ccc(/C=N\NC(=O)c2ccc(F)cc2)cc1COc1cc(F)ccc1[N+](=O)[O-]	1.2	-1.1	-0.7	-1.2	-2.7	·	·	·
O=C(CCS(=O)(=O)c1ccccc1)N(CCCN1CCOCC1)c1nc2ccc(F)cc2s1	9.1	1.1	-0.5	0.2	6.7*	6.3	5.5*	2.2
Cc1ccnc(NC(=O)c2ccc(S(=O)(=O)N3CCCCCC3)cc2)c1	7.0	2.6	-0.4	0.6	9.2*	1.1	10.1*	5.1*
N/C(=N\OC(=O)CSc1ccccc1)c1ccccn1	10.1	0.7	0.0	2.1	7.0*	-6.3	5.3*	4.7*
COc1ccc2nc(SCC(=O)/C(C#N)=C(\C)N)[nH]c2c1	9.2	5.8*	0.0	1.0	4.8*	27.0	13.8*	8.8*
Cc1nc2ccc(NC(=O)Cc3ccccc3F)cc2s1	8.8	3.7	0.5	1.6	5.3*	2.1	10.6*	6.9*
CC1(C)Cc2nc(N3CCCC3)c(C#N)cc2CO1	2.3	0.5	-1.8	0.6	0.0	-3.3	·	·
O=C(Nc1ccc(Nc2ccccc2)cc1)c1ccccc1F	5.5	-0.3	-0.7	3.0	0.4	-8.8	·	·
O=C1c2ccccc2C(=O)c2c([N+](=O)[O-])ccc(O)c21	0.8	0.9	-1.5	-0.5	-0.3	1.5	·	·
Cc1ccc(C(=O)NCC(=O)Nc2cc(C)ccn2)cc1	5.4	3.7	-0.1	1.0	4.8*	5.7	6.8*	4.5*
CCc1nnc(NS(=O)(=O)c2ccc(NC(=O)c3cccc(Br)c3)cc2)s1	0.1	2.2	-0.2	-0.3	4.5*	2.6	1.2	0.1
